Source: PubChem (National Center for Advancing Translational Sciences (NCATS))
In the library only some 9.4% were active in any assay of this set; here they are far more common.
Pf growth 48h – Primary qHTS for delayed death inhibitors of the malarial parasite plastid, 48 hour incubation. Potency, µM (highest dose often 28.7 µM), most hits filed as inhibitors. actives 5.9% (n = 310,000). P. falciparum luciferase growth in erythrocytes, 48 h. AID 504832, 2011
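First compound was added to culture medium, then infected red cells at 0.1% parasitemia and 2% hematocrit (final). After incubation at 37 C under 5% CO2, luciferase detection reagent was dispensed and light output recorded.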
AMA1-RON2 inh – qHTS for Inhibitors of AMA1-RON; Towards Development of Antimalarial Drug Lead: Primary Screen | Plasmodium falciparum AMA1 (3D7) - RON2 peptide interaction | AlphaScreen AMA1-biotinylated RON2 peptide binding | Potency, µM (highest dose often 58.2 µM), most hits filed as inhibitors | actives 0.2% (n = 360,000); further: nearly all actives have a fitted effect of over 45% in size
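AMA1 (3D7) with his tag at 25 nM final met compounds first, then biotinylated RON2 peptide at 25 nM; detection used donor plus acceptor beads, 10 µg/mL apiece, read by AlphaScreen after 30 min at room temperature.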
Pf growth 96h – Primary qHTS for delayed death inhibitors of the malarial parasite plastid, 96 hour incubation; P. falciparum luciferase reporter growth, 96 h; actives 6.9% (n = 320,000); AID 504834, 2011; Potency, µM (highest dose often 28.7 µM), actives largely listed as inhibitors
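P. falciparum expressing integrated firefly luciferase grown in erythrocytes (2% hematocrit, 0.05% parasitemia final) with compounds for 96 hours at 37 C, 5% CO2. Growth inhibition read as loss of luminescence after adding luciferase detection reagent.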
SARS PLP yeast – qHTS of Yeast-based Assay for SARS-CoV PLP; S. cerevisiae expressing SARS-CoV PLpro, growth rescue; Potency, µM (series often up to 32.9 µM), most hits filed as activators; actives 0.19% (n = 330,000); AID 485353, 2010; calls by dose curve; further: nearly all actives have a fitted effect of over 55% in size
Numbers stand for hits; [ ] = dose if it differs, or a comment. Unless noted, the call rests on the fitted dose curve; in most records, active means well fitted curve in the direction sought with a large enough effect; inconclusive means small, poorly fitted or top-dose-only effect, or another doubt; inactive means no such curve, though single readings can be large; an effect the other way counts as inactive or inconclusive.

What do the screens show for `COc1ccc(S(=O)(=O)N2CCOCC2)cc1NC(=O)CN1CCCCCC1`?
Pf growth 48h: inactive; AMA1-RON2 inh: inactive; Pf growth 96h: inactive; SARS PLP yeast: inactive

What do the screens show for `CCCc1cc(=O)[nH]c(SCC(=O)N2CCN(S(=O)(=O)c3ccccc3)CC2)n1`?
Pf growth 48h: inactive; AMA1-RON2 inh: inactive; Pf growth 96h: inconclusive; SARS PLP yeast: inactive

Results for CCCCNC(=O)C(=O)Nc1ccc2c(c1)N(S(=O)(=O)c1cccs1)CCC2 ?
AMA1-RON2 inh: inactive

How did Cc1cc(C(=O)CSCCCn2c(=O)[nH]c3ccccc32)c(C)n1C do in these assays?
Pf growth 48h: 13µM; AMA1-RON2 inh: inactive; Pf growth 96h: inactive; SARS PLP yeast: inactive

How did Cc1ccc(C2CC(c3ccc(NS(C)(=O)=O)cc3)=NN2C(=O)c2ccco2)cc1 (stereo not drawn) do in these assays?
Pf growth 48h: inactive; AMA1-RON2 inh: inactive; Pf growth 96h: inconclusive; SARS PLP yeast: inactive

What do the screens show for `COc1cc2c(cc1NC(=O)C(C)OC(=O)c1ccc(S(=O)(=O)Nc3ccccc3Cl)cc1)oc1ccccc12` (stereo not drawn)?
Pf growth 48h: inconclusive; AMA1-RON2 inh: inactive; Pf growth 96h: 5.2µM; SARS PLP yeast: inactive

How did O=C(NCc1cccnc1)/C(=C/c1ccc(-c2cccc(Cl)c2)o1)S(=O)(=O)c1ccccc1 do in these assays?
Pf growth 48h: 13.1µM; AMA1-RON2 inh: inactive; Pf growth 96h: 3.29µM; SARS PLP yeast: inactive

How did O=C(N1CCN(Cc2ccccc2)CC1)C(Cl)(Cl)Cl do in these assays?
Pf growth 48h: 10µM; AMA1-RON2 inh: inactive; Pf growth 96h: inactive; SARS PLP yeast: inconclusive

Results for O=C(C1CC1)N1CCc2cc(Br)c(S(=O)(=O)N3CCCCCC3)cc21 ?
AMA1-RON2 inh: inactive

What do the screens show for `O=C1NN=C2CCCCCCC12` (stereo not drawn)?
AMA1-RON2 inh: inactive

What do the screens show for `COc1ccc(Cc2noc(CN(C)Cc3ccc(-n4cccn4)cc3)n2)cc1OC`?
Pf growth 48h: inactive; AMA1-RON2 inh: inactive; Pf growth 96h: 2.1µM; SARS PLP yeast: inactive

Results for CCc1ccc2[nH]c(=O)c(CN(CCN(C)C)C(=O)Nc3ccccc3OC)cc2c1 ?
Pf growth 48h: inconclusive; AMA1-RON2 inh: inactive; Pf growth 96h: inconclusive; SARS PLP yeast: inactive

Results for N#CCC1c2ccccc2CCN1C(=O)Nc1ccc(C(F)(F)F)cc1 (stereo not drawn) ?
Pf growth 48h: 13µM; AMA1-RON2 inh: inactive; Pf growth 96h: 5.9µM; SARS PLP yeast: inactive

Results for O=C(Nc1ncc(Cc2ccc(SC(F)F)cc2)s1)c1ccc(OC(F)F)cc1 ?
Pf growth 48h: inactive; AMA1-RON2 inh: inactive[2.32 µM]; Pf growth 96h: inactive; SARS PLP yeast: inactive

Results for O=C(NCc1cccs1)C1CCCN(S(=O)(=O)c2cccc3cccnc23)C1 (stereo not drawn) ?
AMA1-RON2 inh: inactive; Pf growth 96h: inconclusive; SARS PLP yeast: inactive

How did COc1ccc(-c2cc(C(F)(F)F)nc(NC3CCCC3)n2)cc1OC do in these assays?
Pf growth 48h: 15µM; AMA1-RON2 inh: inactive; Pf growth 96h: inactive; SARS PLP yeast: inactive

What do the screens show for `CC(=O)Oc1cc(C(=O)OCC(=O)N2CCc3ccccc3C2)cc(OC(C)=O)c1OC(C)=O`?
AMA1-RON2 inh: 0.32µM; SARS PLP yeast: inactive

How did CCC(C)NC(=O)Cn1nc(Cc2ccncc2)c2ccccc2c1=O (stereo not drawn) do in these assays?
Pf growth 48h: inactive; AMA1-RON2 inh: inactive; Pf growth 96h: 6.57µM; SARS PLP yeast: inactive

Results for Cc1ccc([N+](=O)[O-])cc1N=C(c1cccc(Br)c1)N1CCOCC1 ?
Pf growth 48h: inconclusive; AMA1-RON2 inh: inconclusive; Pf growth 96h: 13.1µM; SARS PLP yeast: inactive

Results for CCCS(=O)(=O)n1nc(-c2ccc(Br)cc2)cc1N ?
Pf growth 48h: inactive; AMA1-RON2 inh: inactive; Pf growth 96h: inactive; SARS PLP yeast: inactive

How did Cc1cccc(/C(N)=N/OC(=O)Cc2cccc3ccccc23)c1 do in these assays?
Pf growth 48h: inactive; AMA1-RON2 inh: inactive; Pf growth 96h: inconclusive; SARS PLP yeast: inactive

Results for Cc1ccc(S(=O)(=O)N2CCC(C(=O)N3CCCC3C(=O)N[C@@H](CC(C)C)C(=O)NCC(N)=O)CC2)cc1 (stereo partly drawn) ?
Pf growth 48h: inconclusive; AMA1-RON2 inh: inactive; Pf growth 96h: 6.6µM; SARS PLP yeast: inactive

Results for COc1cc2c(-c3ccc4[nH]ccc4c3)c(-c3ccc(C#N)cc3)oc(=O)c2cc1OC ?
Pf growth 48h: inconclusive; AMA1-RON2 inh: inactive; Pf growth 96h: 4.7µM; SARS PLP yeast: inactive

Results for COc1ccc(Nc2cc(C)nc3nc(C)nn23)c(OC)c1 ?
Pf growth 48h: inactive; AMA1-RON2 inh: inactive; Pf growth 96h: inactive; SARS PLP yeast: inactive
